Assay [1] is described as follows: compounds binding Alexa647 anti-His antibody – biochemical, small-molecule microarray, 635 nm fluorescence, artefact control for SMM control protein annotation, primary screen (AID 1128).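 Further: score merges feature fluorescence with signal-to-noise for each printed compound spot.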 Particulars: higher = more signal.
Assay [2] has as its system Human papillomavirus type 1a E7 protein (residues 1-88). The assay can be described thus: HPV1a E7 small-molecule binders, primary screen, biochemical, small-molecule microarray, residues 1-88, 635 nm (AID 1129). As to conditions: small-molecule microarray binding, fluorescence 635 nm; higher = more signal.
The target of assay [3] is Focal adhesion kinase 1 (Homo sapiens) (UniProt Q05397). The assay can be described thus: PTK2 protein binding on printed compound slides – biochemical, small-molecule microarray, 635/667 nm fluorescence, BSA, DTT, primary screen (AID 1130).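 Further: composite of spot emission at 667 nm and signal to noise over triplicate slides.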 As to conditions: 635 nm fluorescence, higher = more signal.
Chain of Focal adhesion kinase 1 (Homo sapiens) (Q05397 whole entry, looked up): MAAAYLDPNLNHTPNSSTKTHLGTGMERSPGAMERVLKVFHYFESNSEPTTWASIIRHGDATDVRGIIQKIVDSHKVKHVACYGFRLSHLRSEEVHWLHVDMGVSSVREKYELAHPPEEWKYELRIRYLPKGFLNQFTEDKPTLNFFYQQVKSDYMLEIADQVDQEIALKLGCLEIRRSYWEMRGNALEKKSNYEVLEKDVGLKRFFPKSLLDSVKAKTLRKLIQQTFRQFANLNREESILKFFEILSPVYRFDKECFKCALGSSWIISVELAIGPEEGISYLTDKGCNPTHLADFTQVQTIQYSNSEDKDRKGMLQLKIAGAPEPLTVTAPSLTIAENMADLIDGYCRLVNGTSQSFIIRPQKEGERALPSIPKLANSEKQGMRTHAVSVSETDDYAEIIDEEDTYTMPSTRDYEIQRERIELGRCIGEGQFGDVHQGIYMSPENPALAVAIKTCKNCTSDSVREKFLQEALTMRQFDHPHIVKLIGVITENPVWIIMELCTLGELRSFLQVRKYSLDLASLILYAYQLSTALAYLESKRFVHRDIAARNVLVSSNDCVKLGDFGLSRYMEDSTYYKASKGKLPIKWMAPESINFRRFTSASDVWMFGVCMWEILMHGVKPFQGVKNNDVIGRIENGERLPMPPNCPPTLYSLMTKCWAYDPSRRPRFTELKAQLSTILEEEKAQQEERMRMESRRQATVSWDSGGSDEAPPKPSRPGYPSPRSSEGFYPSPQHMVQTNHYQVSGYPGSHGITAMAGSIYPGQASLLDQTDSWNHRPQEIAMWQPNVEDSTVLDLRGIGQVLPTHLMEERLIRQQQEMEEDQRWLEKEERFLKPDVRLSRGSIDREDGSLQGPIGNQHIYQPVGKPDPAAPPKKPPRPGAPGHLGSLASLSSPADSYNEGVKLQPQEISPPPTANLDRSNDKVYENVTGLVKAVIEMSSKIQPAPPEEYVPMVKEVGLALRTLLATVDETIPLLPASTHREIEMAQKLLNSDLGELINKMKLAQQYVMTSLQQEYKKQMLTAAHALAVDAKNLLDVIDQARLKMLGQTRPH
The subject of assay [4] is Fibrinogen (Alexa647-labelled). The assay can be described thus: Alexa647-fibrinogen binding to printed small molecules – biochemical, small-molecule microarray, 635/667 nm fluorescence, artefact control for SMM control-protein annotation, profiling panel (AID 1131).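 Further: z-score merges 667 nm fluorescence with per-spot signal-to-noise over triplicate slides.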 As to conditions: fibrinogen-A647 binding fluorescence, higher = more signal.
Assay [5] addresses Follistatin (Homo sapiens) (UniProt P19883). The assay can be described thus: FST protein binding to printed compounds – biochemical, small-molecule microarray, 635/667 nm fluorescence, primary screen (AID 1132). Particulars: 635 nm fluorescence, higher = more signal.
Assay [6] has as its target Fibroblast growth factor 2 (Homo sapiens) (UniProt P09038). Nature of the assay: basic fibroblast growth factor binding to printed compounds – biochemical, small-molecule microarray, 635/667 nm fluorescence, primary screen (AID 1133). As to conditions: FGF2, fluorescence 635/667, higher = more signal.
A short description of assay [7]: JC-1 mitochondrial potential readout, lung cancer cells – cell-based, A549, JC-1 fluorescence, basal, 24 h, 100 nL, profiling panel (AID 1138).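 Further: A549 lung adenocarcinoma cells under basal conditions with no added stimulus; test concentration not given here.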 As to conditions: higher = more signal.
The subject of another assay is Lefty1. The assay can be described thus: Lefty1 protein binding to printed compounds – biochemical, small-molecule microarray, 635/667 nm fluorescence, primary screen (AID 1139). Particulars: fluorescence 635/667, higher = more signal.
For assay [8], the system named is wheat germ agglutinin (Triticum aestivum), Alexa647-labelled. Nature of the assay: Alexa647-WGA lectin binding to printed small molecules – biochemical, small-molecule microarray, 635/667 nm fluorescence, artefact control for SMM control-protein annotation, profiling panel (AID 1140).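 Further: score merges 667 nm feature emission with signal to noise over triplicate slides.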 As to conditions: WGA-A647 binding, 635 nm fluorescence, higher = more signal.
Assay [9] concerns the target Luciferin 4-monooxygenase (Photinus pyralis) (UniProt P08659). Nature of the assay: inhibition of purified Photinus pyralis luciferase – biochemical, luminescence, purified enzyme, 2006 set, primary screen (AID 1141).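 Further: cell-free assay with purified firefly luciferase at 100 ng per well in PBS; test concentration not given here.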 As to conditions: purified firefly luciferase, SteadyGlo luminescence, 30 min; higher = more signal, called active from +8 up or from −8 down.
In assay [10] the test system is Wnt5a (protein binding on small-molecule microarray). The assay can be described thus: small molecules binding Wnt5a protein – biophysical, small-molecule microarray, 635/667 nm fluorescence, primary screen (AID 1142).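 Further: fluorescence read at 667 nm with signal to noise per printed feature.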 Particulars: 635 nm fluorescence, higher = more signal.
The nature of assay [11]: ATP-based viability of Huh7 replicon cells – cell-based, CellTiter-Glo luminescence, basal, 48 h, cytotoxicity control for HCV replication inhibitor project, primary screen (AID 1143).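 Further: Huh7 hepatoma cells carrying a hepatitis C replication reporter with no stimulus; test concentration not given here.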 Particulars: higher = more signal, called active from +8 up or from −8 down.
Assay [12] in a line: Pseudomonas biofilm growth suppression – PAO1 strain, BacTiter-Glo luminescence, LB-PBS, primary screen (AID 1144). Particulars: P. aeruginosa PAO1 biofilm, 12 h, higher = more signal.
Assay [13] can be described thus: basal CRE-LacZ reporter activity in PC12 – cell-based, unstimulated, primary screen (AID 1145). As to conditions: no forskolin, luminescence, 4.5 h, higher = more signal, called active from +8 up or from −8 down.
The nature of assay [14]: forskolin-driven CRE-LacZ activity in PC12 – cell-based, CRE-LacZ reporter, forskolin-stimulated, primary screen (AID 1146).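 Further: PC12 cells with 6xCRE LacZ reporter stimulated by forskolin 10 µM; beta-galactosidase reporter signal reflecting CREB driven transcription.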 As to conditions: luminescence, 4.5 h, higher = more signal, called active from +8 up or from −8 down.
In assay [15] the target is Streptavidin (Streptomyces avidinii) (UniProt P22629). The assay can be described thus: compounds binding control protein streptavidin – biophysical, small-molecule microarray, 635/667 nm fluorescence, artefact control for SMM compound annotation, primary screen (AID 1147).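 Further: signal reflects streptavidin binding to arrayed compounds as a control protein.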 Particulars: higher = more signal.
Chain of Streptavidin (Streptomyces avidinii) (P22629 whole entry, looked up): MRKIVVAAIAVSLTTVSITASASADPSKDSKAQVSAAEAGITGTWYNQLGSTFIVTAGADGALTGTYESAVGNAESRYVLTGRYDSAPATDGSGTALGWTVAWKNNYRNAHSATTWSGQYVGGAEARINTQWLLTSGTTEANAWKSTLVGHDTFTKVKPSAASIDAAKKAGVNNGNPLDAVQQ
A short description of assay [16]: probe aInhba binding on compound microarray – biochemical, small-molecule microarray, 635/667 nm fluorescence, primary screen (AID 1148).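 Further: score merges 667nm spot fluorescence with signal-to-noise for antibody binding to printed compounds.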 Particulars: higher = more signal.
Assay [17] addresses Torsin-1A (Homo sapiens) (UniProt O14656). Nature of the assay: TOR1A wild-type binding on microarray – cell lysate, small-molecule microarray, lysate, 635/667 nm, primary screen (AID 1149). As to conditions: COS7 hTOR1A-WT lysate, 635 nm fluorescence, higher = more signal.
Assay [18] shares this target. Nature of the assay: torsin A mutant lysate binding on microarrays – cell lysate, small-molecule microarray, COS7 lysate, 635/667 nm fluorescence, primary screen (AID 1150).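 Further: score pools 667 nm emission and signal to noise measuring lysate protein binding.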 Particulars: COS7 hTOR1A mutant lysate, 635 nm fluorescence, higher = more signal.
Assay [19] relates to Sonic hedgehog protein (Shh). Nature of the assay: Sonic hedgehog microarray binding compounds – biochemical, small-molecule microarray, 635/667 nm fluorescence, primary screen (AID 1151).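 Further: Shh protein binding to compounds spotted on small-molecule microarray slides; score combines spot fluorescence intensity with signal-to-noise across triplicate slides.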 Particulars: 635 nm fluorescence, higher = more signal.

The source made the active and inactive calls. Unless noted, how the calls were made is not given here.

Chain of Follistatin (Homo sapiens) (P19883 whole entry, looked up): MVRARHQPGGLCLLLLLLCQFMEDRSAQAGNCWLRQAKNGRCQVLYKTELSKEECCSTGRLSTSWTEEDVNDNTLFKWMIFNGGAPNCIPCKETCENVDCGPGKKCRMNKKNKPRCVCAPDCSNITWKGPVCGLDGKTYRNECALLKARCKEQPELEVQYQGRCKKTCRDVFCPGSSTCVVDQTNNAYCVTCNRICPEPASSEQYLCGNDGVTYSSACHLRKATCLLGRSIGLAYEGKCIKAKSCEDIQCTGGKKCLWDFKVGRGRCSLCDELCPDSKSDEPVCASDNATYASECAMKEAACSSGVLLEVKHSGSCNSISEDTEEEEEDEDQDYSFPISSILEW
Chain of Fibroblast growth factor 2 (Homo sapiens) (P09038 whole entry, looked up): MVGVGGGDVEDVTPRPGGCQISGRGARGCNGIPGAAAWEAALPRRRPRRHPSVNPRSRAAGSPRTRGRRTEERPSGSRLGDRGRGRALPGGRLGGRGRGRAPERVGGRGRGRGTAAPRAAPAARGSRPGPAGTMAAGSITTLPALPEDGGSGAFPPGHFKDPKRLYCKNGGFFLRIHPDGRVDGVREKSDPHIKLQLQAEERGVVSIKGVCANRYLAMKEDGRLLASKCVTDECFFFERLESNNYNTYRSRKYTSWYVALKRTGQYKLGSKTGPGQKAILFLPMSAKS
Chain of Torsin-1A (Homo sapiens) (O14656 whole entry, looked up): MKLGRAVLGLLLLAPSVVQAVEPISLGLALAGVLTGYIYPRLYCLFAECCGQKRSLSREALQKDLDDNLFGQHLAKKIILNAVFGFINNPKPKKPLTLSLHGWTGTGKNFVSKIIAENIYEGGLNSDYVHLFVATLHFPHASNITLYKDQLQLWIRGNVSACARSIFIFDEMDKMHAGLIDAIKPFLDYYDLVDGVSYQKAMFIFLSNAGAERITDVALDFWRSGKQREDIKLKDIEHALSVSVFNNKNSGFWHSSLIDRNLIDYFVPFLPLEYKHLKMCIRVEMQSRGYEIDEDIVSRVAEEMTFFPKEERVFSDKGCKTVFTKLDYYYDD
Chain of Luciferin 4-monooxygenase (Photinus pyralis) (P08659 whole entry, looked up): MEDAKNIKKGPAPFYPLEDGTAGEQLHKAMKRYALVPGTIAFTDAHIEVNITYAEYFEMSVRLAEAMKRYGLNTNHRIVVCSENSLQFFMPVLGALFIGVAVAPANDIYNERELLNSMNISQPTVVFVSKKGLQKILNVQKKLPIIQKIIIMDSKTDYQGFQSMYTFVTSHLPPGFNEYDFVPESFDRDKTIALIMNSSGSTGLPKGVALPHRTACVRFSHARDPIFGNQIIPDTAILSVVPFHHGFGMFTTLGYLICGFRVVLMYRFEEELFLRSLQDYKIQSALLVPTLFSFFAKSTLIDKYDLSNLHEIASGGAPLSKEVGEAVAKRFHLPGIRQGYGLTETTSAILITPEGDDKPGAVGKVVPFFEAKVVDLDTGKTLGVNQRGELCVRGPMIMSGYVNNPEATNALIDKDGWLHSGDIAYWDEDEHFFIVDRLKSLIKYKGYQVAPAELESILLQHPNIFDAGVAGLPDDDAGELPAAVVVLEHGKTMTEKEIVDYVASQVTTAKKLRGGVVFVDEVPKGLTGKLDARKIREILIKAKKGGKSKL

In the case of `COc1ccc([Si](C)(C)[C@H]2[C@H](CCn3cc([C@H](O)c4ccccc4)nn3)O[C@@]3(C(=O)N(C)c4c(Br)cc(C)cc43)[C@@H]2C)cc1`, the composite z-score in assay [1] is 0.523; in [2], -0.212; in assay [3], -0.472; in assay [4], -0.496; in assay [5], 1.5; in [6], 1.87. For the same molecule, the composite z-score with Lefty1 was 1.37; in [8], 0.343; in [10], -0.0472; in [15], -0.124; in assay [16], -0.208; in the assay with Torsin-1A (Homo sapiens) [17], 0.877. The values for the composite z-score (in the assay with Torsin-1A (Homo sapiens) [18]; in assay [19]) were 0.19 and 0.964, respectively. Further, the z-score was 0.134 in assay [7]; -0.877 (inactive) in assay [9]; -4.01 (inactive) in assay [11]; -0.23 (inactive) in assay [12]; 7.95 (inactive) in assay [13]; -1.66 (inactive) in assay [14].

As to `CC(C)(C)N1CC=CC23O[C@@H]4/C=C\CCCOC(=O)C4[C@H]2C(=O)N(CCCCCCO)[C@@H]3C1=O` (stereo not given in full), the composite z-score is 3.08 in [1]; -0.444 in assay [2]; -0.639 in [3]; -1.01 in assay [4]; -0.93 in assay [5]; -0.502 in [6]. Also, the composite z-score in the assay on Lefty1 was -1.11; in [8], 0.0119; in [10], -0.731; in assay [15], -1; in assay [16], -0.0719; with Torsin-1A (Homo sapiens) [17], 0.467. Moreover, the results for the composite z-score (in the assay with Torsin-1A (Homo sapiens) [18]; in [19]) were 0.488 and -0.22, respectively. Also, the z-score is 1.2 in assay [7]; -0.854 (inactive) in assay [9]; -0.0711 (inactive) in assay [11]; -1.95 (inactive) in assay [12]; -0.224 (inactive) in [13]; -0.739 (inactive) in assay [14].

For the molecule `C=CCC(OC(C)=O)[C@@H]1[C@@H](N(Cc2ccc(-c3ccccc3)cc2)C(=O)c2ccc(-c3ccccc3)cc2)c2cc(OCCCO)ccc2N1C(=O)c1ccc2ccccc2n1` (stereo not given in full), the composite z-score was -0.513 in assay [1]; 0.907 in assay [2]; 0.879 in assay [3]; -0.239 in [4]; 0.548 in [5]; 0.051 in assay [6]. The composite z-score in the assay on Lefty1 was -0.101; in assay [8] it was 0.152; in assay [10], -0.0949; in [15] it was 0.21; in assay [16] it was 0.333; with Torsin-1A (Homo sapiens) [17] it was -0.178. Further, the composite z-score with Torsin-1A (Homo sapiens) [18] was 0.342; in [19] it was 0.767. Further, the z-score in [7] was 1.61; in assay [9], -1.46 (inactive); in assay [11] it was 0.115 (inactive); in assay [12] it was 0.196 (inactive); in [13] it was 0.992 (inactive); in assay [14], 0.705 (inactive).

Turning to `COc1cccc(OC)c1C(=O)O[C@H]1[C@@H]2OC(=O)[C@H](Cc3cccc(Br)c3)C/C=C/C[C@@H](Cc3cccc(Br)c3)C(=O)O[C@H]2[C@@H](OC)O[C@@H]1CO`, the composite z-score in assay [1] was 0.267; in assay [2] it was 1.1; in assay [3], 0.573; in [4], 0.383; in assay [5], 1.38; in assay [6], 1.28. Further, the composite z-score was 0.742 in the assay with Lefty1; 0.0452 in assay [8]; 0.125 in assay [10]; -0.114 in assay [15]; -0.128 in [16]; -0.0031 in the assay with Torsin-1A (Homo sapiens) [17]. Moreover, the figures for the composite z-score (with Torsin-1A (Homo sapiens) [18]; in [19]) were 0.529 and 1.23, respectively. The z-score in [7] was 1.27; in assay [9], -0.21 (inactive); in assay [11], -1.74 (inactive); in [12] it was -0.0318 (inactive); in assay [13], -0.467 (inactive); in assay [14] it was -0.201 (inactive).

For the origin of these results see PubChem BioAssay.
